# According to the supplement of paper PMC12532568:
# Structures can show the parent of a compound that is named as a salt.
# Test system: Danio rerio larvae Tg(actc1b:ZsGreen-LC3), 3 dpf
# Assay: LC3 puncta relative area vs vehicle, without NH4Cl (log2 fold change); higher = more autophagosomes
# Details: 10 µM; treatment time 16 h; NH4Cl: none
# Experimental: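 Transgenic Tg(actc1b:ZsGreen-map1lc3) zebrafish larvae (2 dpf) were treated for 16 h with Tocris library compounds at 10 µM (n = 12 larvae per compound). Skeletal-muscle LC3 puncta area relative to body area was measured by high-content confocal imaging before and after 4 h of 100 mM NH4Cl (autophagic flux), normalised to vehicle (DMSO), and reported as log2 fold change.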
row,SMILES,LC3 puncta (log2)
1,CCCN(C/C=C/I)C1CCc2ccc(O)cc2C1 (stereo not given) [7-Hydroxy-PIPAT maleate],-0.263
2,S=C(NC1CCCCC1)N1CCC(c2cnc[nH]2)CC1 [Thioperamide],0.0474
3,CC(N)Cc1cnc[nH]1 (stereo not given),0.372
4,NCC(CS(=O)(=O)O)c1ccc(Cl)cc1 (stereo not given) [Saclofen],-0.022
5,c1ccc(CCCCN2CCC(c3ccccc3)CC2)cc1 [4-PPBP maleate],0.0152
6,CC(=O)NCCc1c[nH]c2ccccc12 [N-Acetyltryptamine],-0.161
7,N[C@@]1(C(=O)O)CC[C@@H](C(=O)O)C1,0.259
8,NCCc1c[nH]c2ccc(C(N)=O)cc12 [5-Carboxamidotryptamine maleate],0.0843
9,Oc1ccc2c3c1O[C@H]1c4c(c5ccccc5n4Cc4ccccc4)C[C@@]4(O)C(C2)N(CC2CC2)CC[C@]314 [N-Benzylnaltrindole hydrochloride],0.458
10,N=C(NCc1ccc(Cl)cc1)SCCCc1c[nH]cn1 [Clobenpropit dihydrobromide],0.454
11,O=C(CCCN1CCC2(CC1)C(=O)N(Cc1cccc(F)c1)CN2c1ccccc1)c1ccc(F)cc1 [3'-Fluorobenzylspiperone maleate],0.503
12,Oc1ccc2c3c1O[C@H]1c4[nH]c5ccccc5c4C[C@@]4(O)[C@@H](C2)N(CC2CC2)CC[C@]314 [Naltrindole hydrochloride],0.245
13,CN1C[C@H](CNC(=O)OCc2ccccc2)C[C@@H]2c3cccc4c3c(cn4C)C[C@H]21 [Metergoline],0.0502
14,c1ccc2c(c1)OCC(C1=NCCN1)O2 (stereo not given) [Idazoxan hydrochloride],0.411
15,c1ccc(CCCN2CCN(CCOC(c3ccccc3)c3ccccc3)CC2)cc1,0.0674
16,Fc1ccc(C(OCCN2CCN(CCCc3ccccc3)CC2)c2ccc(F)cc2)cc1,0.491
17,N[C@@H](Cn1oc(=O)[nH]c1=O)C(=O)O [L-Quisqualic acid],0.387
18,C=CCN1CC[C@]23c4c5ccc(O)c4O[C@H]2C(=O)CC[C@@]3(O)[C@H]1C5 [Naloxone hydrochloride],0.085
19,Fc1ccc(C(OCCN2CCN(C/C=C/c3ccccc3)CC2)c2ccc(F)cc2)cc1,0.527
20,S=C=Nc1cccc(C2(N3CCCCC3)CCCCC2)c1 [Metaphit],0.663

row,SMILES,LC3 puncta (log2)
1,O=C(O)/C=C/CO [trans-4-Hydroxycrotonic acid],-0.0373
2,CO[C@]12C[C@@H](COC(=O)c3cncc(Br)c3)CN(C)[C@@H]1Cc1cn(C)c3cccc2c13 [Nicergoline],0.51
3,COc1ccc(CNC(=O)/C=C/c2ccc3[nH]cc(CCN(C)C)c3c2)cc1,-0.124
4,"Cc1cc(C)cc(C(=O)OC2C[C@H]3CC[C@@H](C2)N3C)c1 (stereo not given in full) [Tropanyl-3,5-dimethylbenzoate]",0.0365
5,O=C1NCN(c2ccccc2)C12CCN(CC1COc3ccccc3O1)CC2 (stereo not given) [Spiroxatrine],0.423
6,OC1CCCCC1N1CCC(c2ccccc2)CC1 (stereo not given) [(?)-Vesamicol hydrochloride],0.548
7,CCCN(CCC)[C@@H]1CCc2c(OC)cccc2[C@@H]1C [(+)-UH 232 maleate],0.36
8,"CN(C(=O)Cc1ccc(Cl)c(Cl)c1)[C@H](CN1CCCC1)c1ccccc1 [ICI 199,441 hydrochloride]",0.0954
9,CCCN(CCC)C1CCc2ccc(O)cc2C1 (stereo not given) [7-Hydroxy-DPAT hydrobromide],-0.0217
10,Cc1ccc(C[N+](C)(C)C)o1 [5-Methylfurmethiodide],-0.0134
11,CC(C(=O)OC1CC2CCC(C1)N2C)c1ccc(Br)cc1 (stereo not given) [PG-9 maleate],0.116
12,CC[N+](CC)(CCCNC1=CC(=O)C(NCCC[N+](CC)(CC)Cc2ccccc2)=CC1=O)Cc1ccccc1 [Benzoquinonium dibromide],-0.144
13,c1ccc2c(c1)[I+]c1ccccc1-2 [Diphenyleneiodonium chloride],0.217
14,c1ccc2sc(C3(N4CCCCC4)CCCCC3)cc2c1 [BTCP maleate],0.288
15,NC(C(=O)O)c1nn[nH]n1 (racemic) [(RS)-(Tetrazol-5-yl)glycine],0.24
16,C[C@H](N)Cc1cnc[nH]1,0.17
17,CCCN[C@@H]1CCc2c(OC)cccc2[C@@H]1C [(+)-AJ 76 hydrochloride],0.121
18,COc1ccc(C(=O)N2CCCC2=O)cc1 [Aniracetam],0.228
19,CC(C)C[C@H]1C(=O)N2CCC[C@H]2[C@]2(O)O[C@](NC(=O)[C@@H]3C=C4c5cccc6[nH]c(Br)c(c56)C[C@H]4N(C)C3)(C(C)C)C(=O)N12 [Bromocriptine mesylate],0.17
20,C=C(C)[C@H]1CN[C@H](C(=O)O)[C@H]1CC(=O)O [Kainic acid],0.377
